Results filed as inconclusive are left out. Active and inactive are the calls of the source. Calls follow the shape of the dose curve; as a rule, active = well fitted inhibition curve with a large enough effect; inconclusive = small, poorly fitted or top-dose-only effect; inactive = flat fitted curve, though single readings scatter. Where a SMILES comes first, the peptide text is derived from it. Bridges are numbered along the chain shown (N, C = ends). [ ]: non-standard residue; d: D form. NMeY = CN[CH](Cc1ccc(O)cc1)C(=O)O
Tests used:
[1] = tested on: HEK293; test: Cytotoxic Profiling of Annotated Libraries Using Quantitative High-Throughput Screening (AID 1296008); conditions: Five cell lines viability, CellTiter-Glo ATP luminescence, 48-72 h; max response: hits give low values; also: potency is read from the fitted curve at half-maximal effect; as to max response: % is scaled to controls: 0 for no effect and ±100 for the full control effect
Method in brief: (§1)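 Cells exposed to compounds for 48 or 72 hr at 37 degrees Celsius. Viability read as ATP-coupled luminescence with CellTiter-Glo after 10 min at room temperature.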

[2] = tested on: HaCat; test: as above; conditions: Five cell lines viability, CellTiter-Glo ATP luminescence, 48-72 h; max response: hits give low values
Method in brief: as §1

[3] = tested on: KB-3-1; test: as above; conditions: Five cell lines viability, CellTiter-Glo ATP luminescence, 48-72 h; max response: hits give low values
Method in brief: as §1

[4] = tested on: NIH3T3; test: as above; conditions: Five cell lines viability, CellTiter-Glo ATP luminescence, 48-72 h; max response: hits give low values
Method in brief: as §1

[5] = tested on: HACAT; test: qHTS assay to identify novel small-molecules to repurpose for Merkel cell carcinoma treatment (AID 1296009); conditions: MCC and control cell lines, CellTiter-Glo viability, 72 h; series mostly up to 44.8 µM
Method in brief: (§2)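 Cells were incubated with compound for 72 hr at 37 degree celsius before CellTiter-Glo addition. Luminescence was normalized with no-cell wells as full cytotoxicity and DMSO as baseline.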

[6] = tested on: HEK293T; test: as above; conditions: MCC and control cell lines, CellTiter-Glo viability, 72 h; at 44.8 µM (top of the series) unless noted
Method in brief: as §2
Also: nearly all actives have a fitted effect of over 60% in size.

C/C=C/c1ccc2c(c1)[C@@H](C)[C@H](c1ccc(O)cc1)O2
inactive: max response [1] 1.71% | outcome [2] | max response [3] -2.15% | max response [4] 3.14% | Potency [5]

Cc1cc(O)cc(O[C@@H]2O[C@H](CO)[C@@H](O)[C@H](O)[C@H]2O)c1
inactive: max response [1] 0.562% | max response [2] -10.5% | max response [3] 4.47% | max response [4] -8.17%

C/C=C/C1=CC2=C(CO1)C(=O)C(C)(O)C(OC(=O)c1c(C)cc(OC)cc1O)C2 (stereo not given)
active: Potency [1] 11.4 µM
inactive: outcome [2] | max response [3] 3.88% | max response [4] -6.89% | Potency [5]

COC(=O)N1CCC(n2ncc3c(N4CCOCC4)nc(-c4ccc(NC(=O)Nc5ccc(CO)cc5)cc4)nc32)CC1
active: Potency [1] 0.058 µM | Potency [2] 3.66 µM | Potency [3] 0.231 µM | Potency [4] 1.46 µM

CC1(C)C=CN2C(=O)C3=CCCN3C(=O)[C@@H]2C[C@@]12Nc1ccccc1C2=O
inactive: max response [1] -9.52% | max response [2] -4.92% | outcome [3] | max response [4] -3.89%

COc1cc(C(=O)OC[C@H]2O[C@@H](Oc3ccccc3/C=C/C(=O)O)[C@H](O)[C@@H](O)[C@@H]2O)cc(OC)c1OC
inactive: max response [1] -0.285% | outcome [2] | max response [3] 5.09% | max response [4] 0.074% | Potency [5]

CC1=CC(=O)C(=C(C)C)CC2C1CCC2(C)O (stereo not given)
inactive: max response [1] 4.65% | max response [2] -1.27% | max response [3] 8.27% | max response [4] -2.64%

COc1cccc(Nc2ncnn3ccc(CN4CC[C@@H](N)[C@H](O)C4)c23)c1
inactive: max response [3] -14.7%
active: Potency [1] 13 µM | Potency [2] 0.0058 µM | Potency [4] 0.517 µM

CCC(C)C1NC(=O)C2CCCN2C(=O)C(NC(C)=O)C(C)OC(=O)C(Cc2ccc(OC)cc2)N(C)C(=O)C2CCCN2C(=O)C(C(C)C)NC1=O (stereo not given) (Ac-TPIVP[NMeY](Me); ester 1-C; configuration not given here)
inactive: max response [1] -18.8% | outcome [2] | max response [3] -2.69% | outcome [4] | Potency [5]

O=C(/C=C\n1cnc(-c2cc(C(F)(F)F)cc(C(F)(F)F)c2)n1)N1CC(F)(F)C1
inactive: max response [2] -18.4%
active: Potency [1] 1.3 µM | Potency [3] 7.31 µM | Potency [4] 1.84 µM

COC(=O)C1=CO[C@@H](O[C@@H]2O[C@H](CO)[C@@H](O)[C@H](O)[C@H]2O)[C@H]2[C@@H]1C=C[C@@]21C=C([C@H](C)O)C(=O)O1
inactive: max response [1] -5.88% | outcome [2] | outcome [3] | max response [4] 3.5% | Potency [5]

COC(=O)C12C(=O)C(C)=C(O)C1(C)C(C)=CC1C3(CO)CCC(O)C(C)(C)C3CCC12C (stereo not given)
inactive: max response [1] 1.96% | outcome [2] | max response [3] -2.12% | max response [4] -3.91% | Potency [5]

OCC(CO[C@@H]1O[C@H](CO)[C@@H](O)[C@H](O)[C@H]1O)c1ccc2c(c1)OCO2 (stereo not given in full)
inactive: max response [1] -1.28% | max response [2] 1.18% | max response [3] -7.72% | max response [4] -0.622%

Cc1cc(NC(=O)Nc2ccc(F)c(F)c2)n(-c2ccccc2)n1
inactive: max response [1] -2.17% | outcome [2] | max response [3] 4.72% | max response [4] -11% | Potency [5]

Cc1ccc(C)c(OCCn2cc(C(=O)O)c3ccccc32)c1
inactive: max response [1] -0.983% | outcome [2] | max response [3] 3.13% | max response [4] 4.52% | Potency [5]

CCCOC(c1cc2nccc(C(=O)O)c2[nH]1)c1ccccc1Cl (stereo not given)
inactive: max response [1] -12.6% | max response [2] -2.87% | outcome [3] | max response [4] 4.32%

CC1(C)CCC[C@@]2(C)C1[C@H](OC(=O)/C=C/C=C/C(=O)O)C=C1COC(=O)[C@@]12O (stereo not given in full)
inactive: max response [1] -4.94% | outcome [2] | max response [3] 0.106% | outcome [4] | Potency [5]

CC1=C2C(O)C(=O)OC(c3ccoc3)C2(C)CCC1O (stereo not given)
inactive: max response [1] -2.84% | outcome [2] | outcome [3] | max response [4] 3.37% | Potency [5]

C[C@@H]1CC[C@]2(C(=O)O[C@@H]3O[C@H](CO)[C@@H](O)[C@H](O)[C@H]3O)CC[C@]3(C)C(=CCC4[C@@]5(C)C[C@@H](O)[C@H](O)[C@](C)(C(=O)O)C5CC[C@]43C)[C@@H]2[C@]1(C)O (stereo not given in full)
inactive: max response [1] 2.11% | outcome [2] | max response [3] 5.29% | max response [4] 0.619% | Potency [5]

O=C(O)C1CN(Cc2ccc(-c3nc4cc(Cc5ccccc5F)ccc4s3)c(F)c2)C1
inactive: max response [1] -0.852% | outcome [2] | max response [3] -5.18% | max response [4] 3.31% | outcome [5] inactive [at 9.27 µM]

CC1(C)CCCC2(C)C1CC(=O)C13CC(CCC12)C(O)(CO)C3 (stereo not given)
inactive: max response [1] 0.204% | outcome [2] | max response [3] 8.26% | max response [4] 2.51% | Potency [5]

CC(C)=CCC/C(C)=C/CO[C@@H]1O[C@H](CO)[C@@H](O)[C@H](O)[C@H]1O
inactive: max response [1] 1.41% | outcome [2] | outcome [3] | max response [4] -9.17% | Potency [5]

CC(=O)OC1CC2C3(C)CCC(OC(=O)CC(=O)O)C(C)(C)C3CCC2(C)C2(C)CCC(C3(C)CCC(=O)O3)C12 (stereo not given)
inactive: outcome [1] | max response [2] 3.4% | outcome [3] | max response [4] 2.16% | outcome [6] inactive [at 17.4 µM]

COc1ccc([C@@]2(O)c3c(ccc(CC=C(C)C)c3O)NC(=O)[C@@H]2OC)cc1
inactive: outcome [1] | outcome [2] | max response [3] 8.3% | max response [4] 4.4% | Potency [5] | outcome [6]

O=S(=O)(c1ccccc1)c1cnc2c(N3CCNCC3)cccc2c1
inactive: max response [1] -8.82% | outcome [2] | max response [3] 0.14% | max response [4] -14.1% | Potency [5]

CCCC(=O)O[C@@H]1[C@@H]2[C@@H](OC(C)=O)[C@]3(C)C(=O)[C@H]4[C@@H](OC(C)=O)C(C)(C)C[C@H]4[C@]3(C)C(=O)[C@@]2(OC(C)=O)C[C@@H]1C
inactive: max response [1] 3.97% | outcome [2] | max response [3] 8.81% | outcome [4] | Potency [5]

CC(C)=C/C=C\[C@H](C)[C@H]1CC[C@]2(C)C[C@@H]3C(C)=CC(=O)C3/C(CO)=C\C[C@@H]12 (stereo not given in full)
inactive: max response [1] -20.2% | outcome [2] | outcome [3] | max response [4] 3.13% | Potency [5]

O=C(Nc1nc2ccccc2n1CCc1ccccc1)c1ccccc1
inactive: max response [1] -110% | outcome [2] | max response [3] 5.59% | max response [4] -1.28% | Potency [5]

N#Cc1cc(F)cc(-c2nc(-c3ccccn3)no2)c1
inactive: max response [1] -8.23% | outcome [2] | max response [3] -6.38% | max response [4] -10.9% | Potency [5]

C/C(=C\CCC(C)CCO)C(=O)OC1(C)CCC2C(C(=O)O)=COC(OC3OC(CO)C(O)C(O)C3O)C21 (stereo not given)
inactive: outcome [1] | max response [2] -20.6% | outcome [3] | outcome [4] inactive; activator | outcome [6] inactive [at 17.4 µM]

CC(=O)O[C@@H]1[C@H](O[C@@H]2O[C@@H](CO)[C@H](O)[C@H]2O)[C@@H](O[C@@H]2O[C@@H](C)[C@H](O[C@@H]3OC[C@@H](O)[C@H](O)[C@H]3O)[C@@H](O)[C@H]2O)[C@H](OC(=O)[C@]23CCC(C)(C)C[C@H]2C2=CCC4[C@@]5(C)CC[C@H](O[C@@H]6O[C@H](C(=O)O)[C@@H](O)[C@H](O)[C@H]6O[C@@H]6O[C@H](CO)[C@H](O)[C@H](O)[C@H]6O)[C@@](C)(C=O)C5CC[C@@]4(C)[C@]2(C)CC3)O[C@@H]1C (stereo not given in full)
inactive: max response [1] -1.69% | outcome [2] | max response [3] 5.7% | max response [4] 4.82% | outcome [5] inactive [at 9.27 µM]

OCc1ccc(O[C@@H]2O[C@H](CO)[C@@H](O)[C@H](O)[C@H]2O)cc1
inactive: max response [1] -0.162% | outcome [2] | max response [3] -3.37% | max response [4] 2.54% | Potency [5]

COc1cc(OC)c(/C=C/S(=O)(=O)Cc2ccc(OC)c(NCC(=O)O)c2)c(OC)c1
inactive: outcome [2] | Potency [5]
active: Potency [1] 0.058 µM | Potency [3] 0.206 µM | Potency [4] 0.146 µM

COC(=O)CC(O)CC(O)/C=C/c1c(C)ccc2c1C(O)CC(C)C2 (stereo not given)
inactive: outcome [1] | max response [2] -0.771% | outcome [3] | outcome [4] | outcome [6]

C=C1C(OC2OCC(O)C(O)C2O)CC2C(C)(C)C(O)CCC2(C)C1CC/C(C)=C\CO (stereo not given)
inactive: max response [1] -24.4% | outcome [2] | max response [3] 3.38% | max response [4] 1.42% | Potency [5]

COc1cc2c(c(OC)c1CC=C(C)C)C[C@H](c1ccc(O)cc1O)CO2
inactive: max response [1] 0.883% | outcome [2] | outcome [3] | max response [4] 0.487% | Potency [5]

CN1C2CCC1CC(OC(=O)[C@H](CO)c1ccccc1)C2 (stereo not given in full)
inactive: max response [1] -10.6% | outcome [2] | max response [3] -9.98% | max response [4] -25.3% | Potency [5]

CC(C)c1ccc(CO)cc1O[C@@H]1O[C@H](CO)[C@@H](O)[C@H](O)[C@H]1O
inactive: outcome [1] | max response [2] 1.11% | outcome [3] | outcome [4] | outcome [6]

O=C(/C=C/c1ccccc1)OC[C@]12O[C@H]1[C@@H](O)[C@@H]1C=CO[C@@H](O[C@@H]3O[C@H](CO)[C@@H](O)[C@H](O)[C@H]3O)[C@@H]12
inactive: outcome [1] | outcome [2] | outcome [3] | outcome [4] | Potency [5] | outcome [6] inactive [at 17.4 µM]

COc1cc(/C=C/C=O)cc(OC)c1O[C@@H]1O[C@H](CO)[C@@H](O)[C@H](O)[C@H]1O
inactive: max response [1] -3.11% | outcome [2] | outcome [3] | max response [4] -71.2% | Potency [5]

Cc1ccc(S(=O)(=O)n2ccc(-c3c(-c4ccc(Cl)cc4)noc3C)n2)cc1
active: Potency [1] 4.11 µM
inactive: outcome [2] | max response [3] -24.7% | max response [4] -14.9% | Potency [5]

C[C@@H]1O[C@@H](O[C@@H]2[C@@H](O)[C@@H](O[C@]3(CO)O[C@H](CO)[C@@H](O)[C@@H]3OC(=O)/C=C/c3ccc(O)cc3)O[C@H](CO)[C@H]2OC(=O)/C=C/c2ccc(O)cc2)[C@H](O)[C@H](O)[C@H]1O[C@@H]1O[C@@H](C)[C@H](O[C@@H]2OC[C@](O)(CO)[C@H]2O)[C@@H](O)[C@H]1O
inactive: outcome [1] | outcome [2] | max response [3] 3.92% | max response [4] -0.786% | outcome [5] inactive [at 9.27 µM] | outcome [6] inactive [at 9.27 µM]

Source: PubChem BioAssay (NCATS)
